{"source": "PubChem BioAssay AID1345082", "about": "(National Center for Advancing Translational Sciences (NCATS), 2018)", "note": "In all, about 94,000 compounds went through this assay and about 4,000 (4.3%) were called active. Another 29% or so got no clear call; they are omitted. The call rests on the fitted dose curve; in most records, active means well fitted inhibition curve with a large enough effect; inconclusive means small, poorly fitted or top-dose-only effect; inactive means no such curve, though single readings can be large or run the other way. The entries come from a sample that favours actives as a whole. Where a call stands in place of a potency, no number is given. Potency means the concentration at half of the fitted maximal effect.", "data": [{"assay": "Cytotoxic Profiling in NIH 3T3 Cell Line of Diverse Libraries Using Quantitative High-Throughput Screening; further: nearly all actives have a fitted effect of over 55% in size", "conditions": "NIH 3T3 viability, CellTiter-Glo ATP luminescence, 48-72 h; series mostly up to 96.7 µM", "procedure,_shortened": "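Cytotoxicity is measured as loss of cellular ATP: NIH 3T3 cells (400/well) are exposed to compound for 48 or 72 hr at 37 °C, then CellTiter-Glo luminescence is imaged after 10 min at room temperature.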", "values": [{"smiles": "O=C(CSc1ccncc1)N1CCCC(O)(CN2CCCC2)C1", "note": "(stereo not given)", "Potency": "inactive"}, {"smiles": "COc1ccc(C(=O)NC[C@@H]2C=C(C)[C@H](Cc3nnc(-c4cncn4C)o3)C[C@H]2C(C)C)cc1", "Potency": "25.1 µM (active)"}, {"smiles": "CN1C[C@@H](NC(=O)COc2ccccc2)C[C@H]1c1nc(-c2ccc3c(c2)OCO3)no1", "Potency": "inactive"}, {"smiles": "O=C1CCCCC(CNC(=O)c2cc(F)ccc2F)N1", "note": "(stereo not given)", "Potency": "inactive"}, {"smiles": "CC(=O)N1CCN(C(=O)c2ccccc2N2CCOCC2)CC(O)C1", "note": "(stereo not given)", "Potency": "inactive"}, {"smiles": "CCc1c(C)nn(CCNc2ncnc3c2c(C)nn3C)c1C", "Potency": "inactive"}, {"smiles": "COc1nccnc1NC1CCN(C(=O)NCc2ccccc2)CC1", "Potency": "inactive"}, {"smiles": "c1ccc(CO[C@@H]2CO[C@H]3[C@@H]2OC[C@@H]3n2nnnc2SCc2ccco2)cc1", "Potency": "89.1 µM (active)"}, {"smiles": "Cc1ccc(S(=O)(=O)N2C[C@@H](F)C[C@H]2C(=O)N2CCCCC2)cc1Cl", "Potency": "inactive"}, {"smiles": "COC(=O)[C@@H]1C[C@H](NC(=O)c2cc(OC)nc(OC)n2)CN1C", "Potency": "inactive"}, {"smiles": "O=C1CC(c2ccccc2)N(C(=O)CNC(=O)NCc2ccc(F)cc2)CCCCCN1", "note": "(stereo not given)", "Potency": "inactive"}, {"smiles": "O=C1Nc2ccccc2CC12CCN2Cc1cncs1", "note": "(stereo not given)", "Potency": "inactive"}, {"smiles": "O=C(NCC1CCOCC1)c1ccc2[nH]ccc2c1", "Potency": "inactive"}, {"smiles": "COC(=O)N1CCN(C(=O)c2cccc(-c3cccc(OC)c3)c2)CC1", "Potency": "inactive"}, {"smiles": "CC(C)(CC(=O)O)CC(=O)N[C@H]1CO[C@H]2[C@@H]1OC[C@@H]2n1nnnc1-c1ccccc1", "Potency": "inactive"}, {"smiles": "COc1ccc(-c2ccccc2C(=O)N2CCC(NC(=O)Cc3ccc(F)cc3)CC2)nn1", "Potency": "inactive"}, {"smiles": "COc1ccc2nc3n(c2c1)[C@@H](CNC1CCCCC1)COC3", "Potency": "39.8 µM (active)"}, {"smiles": "COc1cccc(C(=O)N2CCC(Cc3nc(-c4cnccn4)no3)CC2)c1", "Potency": "inactive"}, {"smiles": "COc1ccc(CCC(=O)N2CCCC3(CC2)CN(C)C(=O)O3)cc1OC", "note": "(stereo not given)", "Potency": "inactive"}, {"smiles": "O=C1CC2(CCN(C(=O)C3CCN(C(=O)Cc4ccc(F)cc4)CC3)CC2)Oc2ccccc2N1", "Potency": "inactive"}, {"smiles": "O=C(NC1CCc2nn(CC3CC3)c(=O)n2CC1)c1ccc(Cn2ccnc2)o1", "note": "(stereo not given)", "Potency": "inactive"}, {"smiles": "O=C(NC1CCCC1)N1CCC(c2noc(-c3ccccc3)n2)C1", "note": "(stereo not given)", "Potency": "39.8 µM (active)"}, {"smiles": "CN(C)CCNC(=O)c1nc2nc(-c3ccccc3)c(-c3cccc(F)c3)cc2n1C", "Potency": "25.1 µM (active)"}, {"smiles": "COc1ccc(CNC(=O)c2c(C)sc3ccn(CC(C)C)c(=O)c23)cc1OC", "Potency": "inactive"}, {"smiles": "COc1ccc(N2Cc3c(NCc4cccs4)ncnc3N(C)CC2=O)cc1", "Potency": "inactive"}, {"smiles": "O=C(NCC1CCOCC1)C1COc2ccccc2O1", "note": "(stereo not given)", "Potency": "inactive"}, {"smiles": "O=C(Nc1ccc(Oc2ccccc2)cc1)O[C@@H]1CO[C@H]2[C@@H]1OC[C@@H]2NCC1CC1", "Potency": "inactive"}, {"smiles": "Cc1ccc(S(=O)(=O)Nc2ccc(C)n(CC(=O)NCc3cccc(F)c3)c2=O)cc1", "Potency": "inactive"}, {"smiles": "CC1(C(=O)NCc2ccc3c(c2)OCO3)CCc2cnc(NCc3ccccc3)nc21", "note": "(stereo not given)", "Potency": "3.16 µM (active)"}, {"smiles": "CCn1ccc(C(=O)N2C[C@@H]3CCCN4CCC[C@@H]([C@H]34)[C@H]2CCCC(=O)Nc2ccccc2)n1", "Potency": "inactive"}, {"smiles": "Cc1nc(N2CCC(NC(=O)C(C)Oc3ccccc3)CC2)cc(C(F)(F)F)n1", "note": "(stereo not given)", "Potency": "inactive"}, {"smiles": "Cn1cccc1C(=O)N1CCCC(c2nc(-c3ccccc3)no2)CCNC(=O)CC1", "note": "(stereo not given)", "Potency": "inactive"}, {"smiles": "Cc1nc(N2CCC(NC(=O)c3ccc4c(c3)OCO4)CC2)cc(C(F)(F)F)n1", "Potency": "inactive"}, {"smiles": "c1cc(-c2ccc3c(c2)OCCCO3)n2ncnc2n1", "Potency": "inactive"}, {"smiles": "CN1CCN([C@H]2CCN(C(=O)Cc3cccc(O)c3)C[C@H]2CCCO)CC1", "Potency": "inactive"}, {"smiles": "Cn1ncc2c(C(=O)NCc3ccc(F)cc3)cc(-c3cccc(C(F)(F)F)c3)nc21", "Potency": "inactive"}, {"smiles": "Cc1c(C(=O)N2C[C@@H](CN(C)C)C[C@H](CO)C2)n(C)c2c(C)cccc12", "Potency": "inactive"}, {"smiles": "Cc1cc(=O)n(CC(=O)N2C[C@H](CO)C[C@H](CN(C)C)C2)nc1C", "Potency": "inactive"}, {"smiles": "Cc1cccc(-c2cc(C3CCN(S(=O)(=O)c4cccc(C#N)c4)CC3)[nH]n2)c1", "Potency": "5.01 µM (active)"}, {"smiles": "COc1ccc(-n2nc(C)c([C@H]3C=C[C@@H](OC(=O)Nc4cccc(F)c4)C3)c2C)cc1", "Potency": "28.2 µM (active)"}, {"smiles": "O=C(NC1CCCc2c1[nH]c1ccc(F)cc21)c1ccccn1", "note": "(stereo not given)", "Potency": "inactive"}, {"smiles": "CCOc1ccccc1CN1CCc2nc(N3CCN(C)CC3)[nH]c(=O)c2CC1", "Potency": "inactive"}, {"smiles": "Cc1noc(C)c1[S+](=O)([O-])N1CC(Oc2ccc(F)c(F)c2)C1", "Potency": "inactive"}, {"smiles": "Cc1cn2nc(C(=O)Nc3ccc(F)cc3F)cc2c(N(C)Cc2ccccc2)n1", "Potency": "inactive"}, {"smiles": "COCCNC(=O)c1ccc2nnc(-c3cccc(C(F)(F)F)c3)n2c1", "Potency": "inactive"}, {"smiles": "COc1ccc(CC(=O)N2CCC[C@@H]2C(=O)N2CCC(N3CCOC3=O)CC2)cc1", "Potency": "inactive"}, {"smiles": "CC#CCN1C(=O)NC(CCc2ccccc2)(C2CCN(Cc3ccccc3-c3ccco3)CC2)C1=O", "note": "(stereo not given)", "Potency": "inactive"}, {"smiles": "O=C(NCCc1noc(-c2ccccc2)n1)C1CC1", "Potency": "inactive"}, {"smiles": "Cc1nn(-c2ccc(C(C)(C)C)cc2)c(C)c1[C@@H]1C=C[C@@H](NC(=O)c2ccco2)C1", "Potency": "35.5 µM (active)"}, {"smiles": "O=C(NCCCc1ccccc1)C1CCc2nnc(-c3cccc(C(F)(F)F)c3)n21", "note": "(stereo not given)", "Potency": "inactive"}, {"smiles": "O=C(Nc1cccc(Cl)c1)[C@@H]1C[C@@H](c2ccc(F)cc2)N([S+](=O)([O-])c2cccnc2)C1", "Potency": "35.5 µM (active)"}, {"smiles": "O=C1CC(c2ccccc2)N(Cc2cn[nH]c2-c2ccc(F)cc2)CCCCCN1", "note": "(stereo not given)", "Potency": "39.8 µM (active)"}, {"smiles": "CCOc1ccc(C(=O)N2C[C@@H](CO)[C@H](c3ccncc3)C2)cc1", "Potency": "inactive"}, {"smiles": "O=C(NCc1ccncc1)c1csc(N2CCN(c3ccccc3F)CC2)n1", "Potency": "inactive"}, {"smiles": "COCCc1noc(C2Cc3ccccc3N2C(=O)NCc2ccco2)n1", "note": "(stereo not given)", "Potency": "inactive"}, {"smiles": "COc1cc(CCC(=O)N2C[C@@H](C(N)=O)[C@H](c3n[nH]c(C)n3)C2)on1", "Potency": "inactive"}, {"smiles": "COCCNC(=O)[C@@H]1C[C@H](Oc2cccnc2)CN1C(=O)c1nccn1C", "Potency": "inactive"}, {"smiles": "Cc1cccc(-c2cccc(CN3CCC(NC(=O)Nc4ccccc4)CC3)c2)c1", "Potency": "12.6 µM (active)"}, {"smiles": "CCOc1cc(=O)n2c(c1C(=O)NCCc1ccccc1)CCCCC2", "Potency": "inactive"}, {"smiles": "Cc1ccccc1S(=O)(=O)N1C[C@@H]2CCCN3CCC[C@@H]([C@H]23)[C@H]1CCCC(=O)N1CCOCC1", "Potency": "inactive"}]}]}
